Results on 27 compounds are retold here after PubChem BioAssay (NCI).

The panel holds about 83,000 compounds, 20% with a hit somewhere; the sample as a whole holds those more often.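 Testing used 96-well plates and a 48-hour single-concentration exposure. Example: -40 means 40% of the starting cells died.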 Unmarked numbers belong to inactive results. Calls of active or inactive are those of the source. Rule for the calls: active = growth percent below 10; inactive = the rest.

Assay in all cases: NCI-60 one-dose screen, 48 h (100 = growth as untreated, 0 = no growth, -100 = all killed)
What all share (details): 10 µM unless noted

Test [1] relates to HCT-15 colon.
Test [2] has as its system HT29 colon.
The subject of test [3] is SNB-75 CNS.
Test [4] deals with SNB-19 CNS.
The subject of test [5] is U251 CNS.
The subject of test [6] is PC-3 prostate.
For test [7], the system named is SK-MEL-5 melanoma.
The subject of test [8] is UACC-62 melanoma.
The test system of test [9] is LOX IMVI melanoma.
For test [10], the system named is SK-MEL-28 melanoma.

In the case of `CC(C)c1ccc(-c2cnc3nonc3n2)cc1`, the growth is 19.3% in test [1]; 29.8% in [2]; 54.3% in [3]; 40.7% in test [4]; 65.9% in test [5]; 19.3% in test [6]. Also, the growth in [7] was 32.5%; in test [8], 14.2%; in [9], 26.1%; in test [10] it was 73.9%.
On to `COc1cc(/C=C2\CN(C(=O)OC(C)(C)C)C/C(=C\c3ccc(O)c(OC)c3)C2=O)ccc1O`, for which the growth in test [1] is 98.4%; in test [2], 96.5%; in test [3] it was 94.8%; in test [4] it was 87.3%; in test [5], 92.9%; in test [6], 81.7%. In addition, the growth in test [7] is 93.4%; in [8], 82.4%; in test [9], 92.4%; in [10], 111%.
For the compound `O=C(O)c1ccccc1Oc1cc(-c2ccco2)nc(OCCN2CCOCC2)n1`, the growth in [1] is 101%; in [2] it was 92.5%; in [3], 92.4%; in [4], 96.9%; in [5] it was 113%; in [6], 127%. For the same compound, the growth in test [7] was 99.9%; in test [8], 98.9%; in [9], 99.5%; in test [10], 106%.
Turning to `COc1ccc(-c2cc(C(=O)Nc3ccc(Br)cc3)nc3[nH]c(=O)sc23)cc1`, the growth in test [1] was 37%; in test [2], 50.1%; in [3], 78.4%; in test [4], 36.5%; in test [5], 28.8%; in [6], 34.8%. The growth is 8.56% (active) in test [7], 8.05% (active) in [8], 36.7% in test [9] and 38.5% in [10].
As to `CS(=O)(=O)c1ccc(Cl)c([N+](=O)[O-])c1`, the growth in test [1] was 99.4%; in test [2] it was 94.7%; in test [3], 114%; in [4], 105%; in test [5] it was 109%; in test [6] it was 77.8%. Further, the growth in [7] was 106%; in test [8], 112%; in test [9], 88.2%; in test [10] it was 127%.
`CCCCCCCCCCCCCC1=NC(C)(C)CN1C(C)C`: the growth is -65.1% (active) in test [1]; -57.5% (active) in test [2]; -41.1% (active) in test [3]; 28.9% in test [4]; -63.5% (active) in [5]; -37.6% (active) in test [6]. Further, the growth in [7] is -86.7% (active); in [8], -70.8% (active); in test [9] it was -74.1% (active); in test [10], -73% (active).
Take `NNC(=O)CSc1nc2scc(-c3ccccc3)c2c(=O)n1-c1ccccc1`: the growth in [1] was 101%; in test [2] it was 121%; in [3], 88.3%; in [4], 107%; in test [5], 103%; in test [6], 80.5%. Besides, the growth in test [7] was 88.4%; in test [8], 90.2%; in test [9], 78.7%; in test [10] it was 111%.
As for `O=C(/C=C/c1cn(-c2ccccc2)nc1-c1ccccc1)OCc1cn(-c2cccc([N+](=O)[O-])c2)nn1`, the growth is 95.2% in test [1]; 86.3% in [2]; 74.3% in [3]; 87.8% in [4]; 78.3% in test [5]; 67.4% in test [6]. In addition, the growth in [7] is 100%; in test [8], 73.5%; in test [9], 90.1%; in test [10], 92.1%.
Turning to `COc1cccc(-c2nc3sccn3c2-c2ccnc(NCCN3CCCNS3(=O)=O)n2)c1`, the growth in [1] is 97.1%; in [2] it was 45.2%; in test [3], 88.4%; in test [4], 127%; in [5] it was 112%; in test [6], 94.4%. In addition, the growth was 80.8% in test [7], 9.99% (active) in test [8], 35% in test [9] and 44.1% in test [10].
For `CCOC(=O)C(Cc1ccccc1)n1c(O)c(/C=N/c2ncc(Cc3ccc(Cl)cc3Cl)s2)sc1=S` (stereo not given), the growth in test [1] is 10.5%; in test [2], -16.7% (active); in [3], 22%; in test [4], 19.3%; in [5] it was 4.53% (active); in test [6], -16.2% (active). Moreover, the growth in [7] was -3.04% (active); in test [8], -0.818% (active); in test [9], 21%; in [10] it was 31.8%.
For the compound `Clc1ccc(-c2nc(-c3cccs3)no2)cc1`, the growth in test [1] was 106%; in test [2], 96%; in test [3], 88.6%; in test [4], 105%; in test [5], 84.6%; in test [6] it was 84.4%. The growth in [7] was 87.9%; in test [8] it was 88.1%; in [9], 94.7%; in test [10], 112%.
Take `Cc1ccc(C)c(NC(=O)c2sc3c(=O)[nH]cnc3c2C)c1`: the growth is 49.8% in [1]; 34.9% in test [2]; 81.1% in test [3]; 91.7% in [4]; 86.1% in test [5]; 83.4% in test [6]. The growth is 74.4% in [7], 61.1% in [8], 85% in test [9] and 89.3% in [10].
As to `CCCCc1nc(Cl)c(C2CC(c3ccc(S(N)(=O)=O)cc3)=NN2c2ccc(C#N)cc2)[nH]1` (stereo not given), the growth in test [1] is 97%; in [2], 100%; in [3] it was 87.5%; in [4], 84.9%; in test [5], 76.7%; in test [6] it was 69.4%. Further, the growth is 78.3% in test [7], 68% in [8], 86.6% in test [9] and 107% in test [10].
Consider `CC(NC(=O)c1ccccc1)C(=O)Nc1ccccc1` (stereo not given), for which the growth in [1] was 115%; in test [2] it was 103%; in [3] it was 88.3%; in [4], 107%; in test [5] it was 101%; in test [6] it was 92.8%. Further, the growth in test [7] is 104%; in test [8], 104%; in test [9], 99.6%; in [10], 115%.
Regarding `CCOC(=O)C1=C(C(=O)OCC)N(c2cc(OC)c(OC)c(OC)c2)C(N)=C(C#N)C1c1cc(=O)[nH]c2ccccc12` (stereo not given), the growth in [1] is 106%; in test [2], 112%; in [3], 83%; in test [4], 98.4%; in test [5] it was 98.7%; in test [6], 123%. For the same compound, the growth in test [7] was 95.9%; in [8], 88.6%; in test [9], 93.7%; in test [10], 114%.
As to `C=C1C[C@@]2(C)C(CC[C@]3(C)C2CC=C2C4CC(C)(C)C[C@@H](OC(=O)/C(C)=C\C)[C@]4(C(=O)O)CC[C@]23C)C(C)(C)C1=O` (stereo not given in full), the growth was -16.7% (active) in [1]; -20.1% (active) in [2]; 52.5% in test [3]; 27.6% in test [4]; -47.9% (active) in test [5]; -6.78% (active) in test [6]. Further, the growth was 26.4% in [7], -12.6% (active) in [8], -65.7% (active) in test [9] and 2.5% (active) in test [10].
For the compound `CN1C(=O)C(C2=NNC(c3ccccc3C(=O)O)C2)C(=O)N(C)C1=O` (stereo not given), the growth was 106% in test [1]; 98.5% in test [2]; 85.4% in test [3]; 92.9% in [4]; 98.1% in test [5]; 95.6% in test [6]. In addition, the growth in test [7] is 108%; in [8], 96.2%; in test [9], 101%; in test [10], 123%.
Regarding `CC(=O)Oc1c(Cl)c(Cl)c(Cl)c(Cl)c1Cl`, the growth in [1] was 95%; in test [2], 99.9%; in test [3], 80.1%; in test [4] it was 96.3%; in test [5], 94.7%; in [6], 91.1%. Besides, the growth in test [7] was 102%; in [8], 88%; in test [9], 93.1%; in test [10], 104%.
With `O=C(/C=C/c1ccccc1)c1c[nH]c2ccccc2c1=O`, the growth in test [1] is 4.67% (active); in [2], 8.44% (active); in test [3], -15.6% (active); in test [4] it was 16.3%; in test [5], 11.6%; in [6], 26.7%. The growth in [7] was 43.4%; in test [8], 29.2%; in test [9], -32.6% (active); in test [10] it was 66.4%.
Consider `COc1ccc(-n2c(COc3ccc(F)cc3)n[nH]c2=S)cc1`, for which the growth was 114% in test [1]; 103% in test [2]; 97.7% in test [3]; 106% in test [4]; 97.4% in test [5]; 154% in test [6]. Moreover, the growth was 105% in test [7], 98.6% in [8], 104% in test [9] and 127% in test [10].
On to `Cc1ccc(OC2=C(C#N)C(=N)N3C(=NN2)Sc2c(C)ccc(C)c23)cc1`, for which the growth is 104% in test [1]; 116% in test [2]; 96.5% in [3]; 118% in [4]; 103% in [5]; 82.4% in test [6]. Moreover, the growth in [7] was 96.3%; in test [8] it was 98.7%; in [9], 96.7%; in test [10], 106%.
For `O=C1N(Cc2ccccc2Cl)c2ccccc2C12NN=C(c1ccccc1)S2` (stereo not given), the growth in test [1] was 35.3%; in test [2], 107%; in [3], 71.8%; in [4], 53%; in test [5], 36.1%; in test [6] it was 45.1%. Moreover, the growth is 53.3% in test [7], 58.6% in test [8], 42.3% in [9] and 78.6% in test [10].
Take `N/C(=N\OC(=O)c1ccccc1)C(C(=O)NOC(=O)c1ccccc1)C1CCCCC1` (stereo not given): the growth in test [1] is 53.3%; in test [2], 96.7%; in [3] it was 35.7%; in test [4], 76%; in [5], -25% (active); in [6], 54.5%. For the same compound, the growth is 74.3% in [7], 56.6% in test [8], -85.2% (active) in test [9] and 93.3% in test [10].
As for `CCN(C(=O)CCl)C(C)(C)C(SSSC(c1ccc(Cl)cc1)C(C)(C)N(CC)C(=O)CCl)c1ccc(Cl)cc1` (stereo not given), the growth in [1] is 56.3%; in test [2] it was 18%; in [3], 84.3%; in test [4] it was 117%; in test [5], 63.5%; in test [6] it was 63.3%. Moreover, the growth in test [7] is 73.5%; in test [8], -2.54% (active); in test [9] it was 66.6%; in [10] it was -24.6% (active).
As for `CCCCCCCCCCCC1=NC(C)(C)CN1C(C)C`, the growth was 11.8% in test [1]; 0.372% (active) in test [2]; 52% in test [3]; 86.7% in test [4]; 37% in test [5]; 34.6% in test [6]. Moreover, the growth in test [7] is -24.7% (active); in test [8], -51.3% (active); in test [9], 34.6%; in [10] it was -54.7% (active).
As to `CC(=O)N1N=C(C2C(=O)N(C)C(=O)N(C)C2=O)CC1c1ccccc1C(=O)O` (stereo not given), the growth in test [1] is 110%; in test [2], 98.9%; in test [3], 95%; in test [4], 106%; in test [5], 104%; in test [6] it was 95.4%. In addition, the growth in [7] was 107%; in test [8], 100%; in test [9], 99.1%; in test [10], 112%.
On to `S=C(Cc1ccccc1)N1CCN(c2ccccc2Cl)CC1`, for which the growth was 106% in test [1]; 100% in [2]; 96.8% in test [3]; 116% in test [4]; 99.2% in test [5]; 86.6% in test [6]. Further, the growth in test [7] was 90.9%; in test [8], 86.2%; in test [9], 105%; in [10], 119%.
